Hit rate of the full screen: of about 310,000 compounds, about 14,000 (4.5%) showed an effect of 50% or more. Effects have a minus sign here. The list comes from a sample in which strong results are over-represented; it also holds similar structures and randomly drawn compounds.
Each compound was assayed against human ether-à-go-go-related gene (hERG) potassium channel (human, UniProt Q12809) (assay: primary screen, population patch clamp on CHO cells stably expressing hERG; higher = less effect of the substance).
human ether-à-go-go-related gene (hERG) potassium channel, sequence (Q12809 whole entry, looked up): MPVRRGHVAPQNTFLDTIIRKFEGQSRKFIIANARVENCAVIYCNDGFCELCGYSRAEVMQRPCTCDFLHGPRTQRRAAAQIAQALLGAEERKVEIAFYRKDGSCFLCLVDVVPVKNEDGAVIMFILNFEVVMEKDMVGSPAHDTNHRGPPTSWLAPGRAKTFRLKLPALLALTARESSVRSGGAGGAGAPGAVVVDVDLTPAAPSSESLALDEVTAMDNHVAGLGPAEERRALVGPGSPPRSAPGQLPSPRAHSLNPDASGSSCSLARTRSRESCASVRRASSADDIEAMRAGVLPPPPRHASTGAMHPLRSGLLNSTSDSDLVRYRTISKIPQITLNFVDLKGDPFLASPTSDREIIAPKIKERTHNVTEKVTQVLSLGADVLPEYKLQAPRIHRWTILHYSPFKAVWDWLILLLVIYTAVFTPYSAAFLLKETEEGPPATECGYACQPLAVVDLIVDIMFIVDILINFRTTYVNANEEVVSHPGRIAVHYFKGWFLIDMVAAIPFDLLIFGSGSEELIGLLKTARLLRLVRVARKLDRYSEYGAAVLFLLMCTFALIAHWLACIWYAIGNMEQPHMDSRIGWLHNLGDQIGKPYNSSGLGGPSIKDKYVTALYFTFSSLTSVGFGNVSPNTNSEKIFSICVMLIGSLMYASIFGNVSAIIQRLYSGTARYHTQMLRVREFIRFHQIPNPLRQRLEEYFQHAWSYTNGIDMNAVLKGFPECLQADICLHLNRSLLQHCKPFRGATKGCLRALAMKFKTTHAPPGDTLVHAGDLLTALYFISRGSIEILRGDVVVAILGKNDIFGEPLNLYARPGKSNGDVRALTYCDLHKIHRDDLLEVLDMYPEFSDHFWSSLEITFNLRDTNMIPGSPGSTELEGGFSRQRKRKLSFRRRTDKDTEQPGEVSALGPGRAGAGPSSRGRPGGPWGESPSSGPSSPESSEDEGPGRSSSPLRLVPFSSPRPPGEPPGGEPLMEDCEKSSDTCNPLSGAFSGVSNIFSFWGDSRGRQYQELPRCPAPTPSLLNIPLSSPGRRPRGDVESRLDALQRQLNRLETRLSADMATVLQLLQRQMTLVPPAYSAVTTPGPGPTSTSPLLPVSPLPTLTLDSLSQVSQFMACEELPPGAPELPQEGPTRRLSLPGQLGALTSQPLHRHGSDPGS
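Further: peak tail current of the secondary pulse compared with the same well before compound.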

Row | Structure (SMILES) | hERG current change (%, negative = inhibition) at 10uM
1 | CCc1ccc(/C=C2/Sc3ccccc3N(CC(=O)NCCCN3CCOCC3)C2=O)cc1 | -41.3%
2 | Cn1ncc([N+](=O)[O-])c1C(=O)Nc1nc2ccccc2n1CCN1CCCCC1 | -25.1%
3 | O=C(O)c1cccnc1SCc1ccccc1 | -1.22%
4 | CC(=O)N1CCN(CCN=CC2=C(O)CC(c3ccc(Cl)cc3)CC2=O)CC1 (stereo not drawn) | -15.7%
5 | Cc1ccc(C)c(NC(=S)NCCN(C2CCCCC2)C2CCCC2)c1 | -68.5%
6 | Cc1ccc(-c2nnc(SCC#CCOC(=O)c3cccs3)o2)cc1 | 14.3%
7 | Cc1cccc(/C=N/NC(=O)C2CCCNC2=O)c1 (stereo not drawn) | 19%
8 | Cc1ccc(C(C)C)c(OCCCNCc2cccnc2)c1.Cl | -37.5%
9 | Cl.Clc1ccccc1CSc1nnc([C@@H]2CCCN2)o1 | 15.1%
10 | Cc1cc(Nc2ccc(N3CCOCC3)cc2)c2cccc(C)c2n1.Cl | -56.6%
11 | COc1ccc(CCN2CCCC(CN(C)C(=O)c3ccoc3C)C2)cc1 (stereo not drawn) | 13.4%
12 | Cc1cccc(Nc2nc(N)nc(CSC(=S)N3CCOCC3)n2)c1 | -0.689%
13 | Cc1ccc(-n2c(CC#N)n[nH]c2=S)c(C)c1 | 3.3%
14 | O=C(NC(Nc1nc2ccc([N+](=O)[O-])cc2s1)(C(F)(F)F)C(F)(F)F)c1ccccc1 | -6.48%
15 | O=C(CS(=O)(=O)c1ccccc1)Nc1nc(-c2ccccc2)cs1 | -51.9%
16 | Cc1ccc(NC(=O)CSc2ccc3nnc(CCNC(=O)c4ccccc4)n3n2)c(C)c1 | -18%
17 | O=C1N(Cc2cccc(Cl)c2)C[C@@H]2C[C@@H](c3ccc4nonc4c3)N3CCC[C@@]123 | -55.1%
18 | NS(=O)(=O)c1ccc(CCNc2nc3c(-c4cccc(F)c4)nnn3c3ccccc23)cc1 | 21.5%
19 | Cc1ccc(NC(=O)COC(=O)Cc2cccs2)cc1S(=O)(=O)N1CCOCC1 | -23.5%
20 | COc1cccc(NC(=O)CSc2ccc(-c3ccco3)nn2)c1 | -48.1%
21 | C/C(NC(=O)c1cccs1)=C1\C(=O)C[C@@H]2[C@H]1C2(C)C | -19.6%
22 | COc1ccccc1C(=O)Nc1ccnn1C1CCN(Cc2cnn(C)c2C)CC1 | -63.7%
23 | Cc1ccc(C(=O)Nc2c(C)n(C)n(-c3ccccc3)c2=O)cc1S(=O)(=O)N1CCOCC1 | 0.249%
24 | COCCn1nnnc1C(C(C)C)N(Cc1cccnc1)Cc1cc2cc(OC)ccc2[nH]c1=O (stereo not drawn) | -29.3%
25 | COc1ccc(CN2CCOCC2)cc1 | 10.7%
26 | COc1ccc(C(=O)NCCc2nnc3ccc(SCC(=O)Nc4cc(C)on4)nn23)cc1 | 4.8%
27 | N=c1c(C(=O)NC2CCCCC2)cc2c(=O)n3ccccc3nc2n1CC1CCCO1 (stereo not drawn) | -74.9%
28 | COc1ccc(CCn2c(-c3ccccc3)nc3c(c(=O)c4ccccc4n3C)c2=O)cc1 | 11.3%
29 | COCCNC(=O)C(=O)NNC(=O)CCc1ccccc1 | 8.78%
30 | Cc1nc2c3ccccc3nc(SCC(=O)c3ccc(Cl)cc3)n2n1 | 2.48%

— PMC4336329 (PLoS ONE, 2015)
